Screening data deposited in PubChem BioAssay by several laboratories.
3CLpro inhibitor = SARS-CoV 3CLpro protease inhibition. P0C6X7. AID 1706. recombinant SARS-CoV 3CLpro, quenched FRET peptide cleavage. 0.14% of 290,000 active. inhibition, % at 6 µM; in the data active = inhibition above about 12%
VHR inh abs = DUSP3 (human) phosphatase inhibition; inhibition, % at 13.3 µM; recombinant VHR phosphatase, pNPP absorbance; AID 1654; P51452; 0.52% of 290,000 active; in the data active = inhibition above about 50%
Target sequence (P51452 whole entry, looked up): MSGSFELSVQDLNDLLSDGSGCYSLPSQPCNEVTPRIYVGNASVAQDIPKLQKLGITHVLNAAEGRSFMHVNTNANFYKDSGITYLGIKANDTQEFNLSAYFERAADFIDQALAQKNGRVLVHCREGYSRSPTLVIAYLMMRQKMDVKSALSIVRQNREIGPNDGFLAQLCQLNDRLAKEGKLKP
BoNT A protease = blocks Botulinum neurotoxin A light chain protease; multiplex microsphere protease substrate cleavage, flow cytometry; inhibition, % at 10 µM; 0.17% of 360,000 active; note: plate controls were buffer without enzyme for full effect and enzyme alone for no effect
Anthrax LF inh2 = anthrax lethal factor protease inhibition. P15917. inhibition, % at 10 µM. AID 588501. 0.12% of 360,000 active. multiplex microsphere protease cleavage assay, LF; note: plate controls were buffer without enzyme for full effect and enzyme alone for no effect
Autofluor counter = compound fluorescence in toxin protease inhibitor counterscreen | compound autofluorescence counterscreen, microsphere flow cytometry; stronger effect = higher value | fluorescence intensity (concentration not given with the values) | 3.1% of 360,000 active | AID 624483; in the data active = fluorescence intensity above about 16000; inconclusive = no clear call, values can overlap the other calls
BoNT F protease = blocks Botulinum neurotoxin F light chain protease; Multiplex microsphere protease cleavage assay, flow cytometry; 0.22% of 360,000 active; inhibition, % at 10 µM; AID 588497; in the data active = inhibition above about 35%, passing the limit was not always enough; inconclusive = no clear call, values can overlap the other calls; note: plate controls were buffer without enzyme for full effect and enzyme alone for no effect
* = called active by the depositor; ! = not confirmed by another sample. Shown are actives, neighbours in structure and some others; about 3.9% of the full set was active somewhere. Cut-off read from the data, not from the text of the source, unless noted: active = inhibition above about 30%; inconclusive = no clear call, values can overlap the other calls; inactive = below that.

CCN1C(=O)C2(C(C#N)=C(N)Oc3n[nH]c(-c4ccccc4)c32)c2ccccc21 (stereo not given) was read as 3CLpro inhibitor -1.0, VHR inh abs -19.1, BoNT A protease 0.1, Anthrax LF inh2 -1.2, Autofluor counter 16247* and BoNT F protease -0.5.
`O=S(=O)(Cc1ccccc1)N1CCc2ccccc2C1` gave 3CLpro inhibitor 3.0, VHR inh abs -7.5, BoNT A protease inconclusive, Anthrax LF inh2 -2.3, Autofluor counter 26161* and BoNT F protease -5.1.
For Cc1ccc(-n2nnc3c(=O)n(Cc4cc(C)ccc4C)cnc32)cc1 the results were 3CLpro inhibitor 2.9, VHR inh abs 51.6*, BoNT A protease -0.4, Anthrax LF inh2 -4.7, Autofluor counter 9118 and BoNT F protease -20.6.
Cc1ccc(NC(=S)Nc2cccnc2)c(S(=O)(=O)N2CCCCC2)c1 was read as 3CLpro inhibitor 0.6, VHR inh abs 44.3, BoNT A protease -0.4, Anthrax LF inh2 -1.7, Autofluor counter 4363 and BoNT F protease 0.1.
Screening COc1cc(Br)c(C(C)NC(=O)c2ccccc2)cc1OC (stereo not given) returned 3CLpro inhibitor 6.3, VHR inh abs 35.8, BoNT A protease -1.7, Anthrax LF inh2 -1.5, Autofluor counter 21305* and BoNT F protease -4.1.
`Cc1noc(C)c1NC(=O)N(C)C[C@H]1Oc2c(NC(=O)Nc3ccc4c(c3)OCO4)cccc2C(=O)N([C@H](C)CO)C[C@@H]1C` gave BoNT A protease 0.1, Anthrax LF inh2 -4.0, Autofluor counter 3075 and BoNT F protease 1.3.
For Cc1ccc(S(=O)(=O)Cc2ccc(C(=O)N3CCC4(CC3)OCCO4)o2)cc1 the results were 3CLpro inhibitor -6.2, VHR inh abs -15.7, BoNT A protease 1.3, Anthrax LF inh2 -2.6, Autofluor counter 20005* and BoNT F protease 2.3.
`C=CCc1cc(C)ccc1OCC(O)CN1CCN(c2ccccc2)CC1` (stereo not given) gave 3CLpro inhibitor -2.1, VHR inh abs 2.7, BoNT A protease -1.2, Anthrax LF inh2 -3.5, Autofluor counter 8912 and BoNT F protease -10.6.
For COc1ccccc1N1CCN(CC(O)COc2cccc3ccccc23)CC1 (stereo not given) the results were 3CLpro inhibitor 16.8*!, VHR inh abs -3.0, BoNT A protease -1.1, Anthrax LF inh2 -10.6, Autofluor counter 4348 and BoNT F protease -11.7.
Screening O=C(c1ccc(S(=O)(=O)N2CCOCC2)cc1)N1CCN(c2cccc(Cl)c2)CC1 returned 3CLpro inhibitor -4.0, VHR inh abs -18.6, BoNT A protease -3.0, Anthrax LF inh2 -5.4, Autofluor counter 24247* and BoNT F protease -4.4.
C=C(C)c1ccc(C(C)(C)NC(=O)N(Cc2ccccc2)Cc2ccco2)cc1 was read as 3CLpro inhibitor -1.1, VHR inh abs 10.0, BoNT A protease inconclusive, Anthrax LF inh2 -2.0, Autofluor counter 22989* and BoNT F protease -1.1.
Screening CC(C)(C)P(=O)(CO)c1ccccc1 (stereo not given) returned 3CLpro inhibitor 1.4, VHR inh abs 26.1, BoNT A protease 3.4, Anthrax LF inh2 -3.3, Autofluor counter 19072* and BoNT F protease 2.4.
CC1CCCCN1CCCNC(=O)CN1C(=O)c2cccnc2Oc2ccccc21 (stereo not given) was read as 3CLpro inhibitor -1.0, VHR inh abs 55.6*, BoNT A protease 0.5, Anthrax LF inh2 0.4, Autofluor counter 5167 and BoNT F protease 8.3.
Screening O=C1N=C(N2CCOCC2)S/C1=C1\C(=O)N(Cc2ccccc2)c2ccc(Br)cc21 returned VHR inh abs 15.4.
Screening CCn1c(SCc2nc(-c3ccccc3)no2)nnc1-c1ccco1 returned 3CLpro inhibitor -0.2, VHR inh abs -9.2, BoNT A protease -2.7, Anthrax LF inh2 -3.5, Autofluor counter 23800* and BoNT F protease -5.8.
Cc1ccccc1SCC(=O)NC1CCOC1=O (stereo not given) was read as 3CLpro inhibitor -5.2, VHR inh abs 8.4, BoNT A protease 1.2, Anthrax LF inh2 -1.8, Autofluor counter 22927* and BoNT F protease 2.2.
`Cc1cc(O)c(C(C)C)cc1N=Cc1ccc([N+](=O)[O-])cc1` gave BoNT A protease -0.4, Anthrax LF inh2 1.1, Autofluor counter 3762 and BoNT F protease -5.5.
CCCCNC(=O)CCC(=O)Nc1ncc(-c2ccc(C)cc2)n1C was read as 3CLpro inhibitor 4.3, VHR inh abs 18.2, BoNT A protease inconclusive, Anthrax LF inh2 0.5, Autofluor counter 20268* and BoNT F protease -0.8.
For NC(=O)CSc1nnc(Cn2c(=O)sc3ccccc32)n1-c1ccccc1 the results were 3CLpro inhibitor 2.4, VHR inh abs 34.7, BoNT A protease 0.1, Anthrax LF inh2 -9.4, Autofluor counter 5641 and BoNT F protease -3.8.
For CCOc1ccc(C(=O)N(CN2CCCC2=O)c2ccccc2)cc1 the results were 3CLpro inhibitor -1.9, VHR inh abs 11.3, BoNT A protease inconclusive, Anthrax LF inh2 -0.3, Autofluor counter 19439* and BoNT F protease 0.0.
For C[C@@]12C(=O)N(c3cccc(F)c3)C(=O)N1[C@H](c1ccc(Cl)cc1)[C@@H]1C(=O)N(C3CCCCC3)C(=O)[C@@H]12 the results were BoNT A protease -0.3, Anthrax LF inh2 1.4, Autofluor counter 3009 and BoNT F protease 0.2.
For O=C(CCCOc1ccccc1)Nc1ccc(Cl)cn1 the results were 3CLpro inhibitor 4.8, VHR inh abs 4.7, BoNT A protease -1.3, Anthrax LF inh2 -0.2, Autofluor counter 4249 and BoNT F protease -7.9.
For C=C(C)Cn1c(=O)c2c(nc3n2CCCN3CCc2ccccc2)n(C)c1=O the results were 3CLpro inhibitor 0.7, VHR inh abs 29.8, BoNT A protease -0.4, Anthrax LF inh2 -1.0, Autofluor counter 4258 and BoNT F protease -2.9.
Screening CC1=CC(=C(C#N)c2nc3ccccc3s2)C=C(C)N1c1ccc(F)cc1 returned 3CLpro inhibitor -2.1, VHR inh abs 34.1, BoNT A protease 36.4*, Anthrax LF inh2 20.1, Autofluor counter 3300 and BoNT F protease 14.7.
NC(=O)CSc1nnc(Cn2c(=O)sc3ccccc32)n1-c1cccc(Cl)c1 was read as 3CLpro inhibitor 2.1, VHR inh abs 21.4, BoNT A protease 0.0, Anthrax LF inh2 -1.6, Autofluor counter 16396* and BoNT F protease 1.1.
For COCCNC(=O)COC(=O)/C=C/c1cnc2ccccc2n1 the results were 3CLpro inhibitor 4.5, VHR inh abs 29.7, BoNT A protease 7.8, Anthrax LF inh2 -8.9, Autofluor counter 17342* and BoNT F protease 9.2.
For CC(NC(=O)c1ccc(N(C)C)cc1)C(c1cccs1)N1CCN(C)CC1 (stereo not given) the results were 3CLpro inhibitor -1.3, VHR inh abs 17.0, BoNT A protease 0.2, Anthrax LF inh2 -5.1, Autofluor counter 7681 and BoNT F protease 7.9.
CC(C)CN(C(=O)COC(=O)c1ccccc1SCC(=O)N1CCCC1)C1CCS(=O)(=O)C1 (stereo not given) was read as BoNT A protease -0.7, Anthrax LF inh2 -18.6, Autofluor counter 3083 and BoNT F protease -2.4.
Screening O=C(O)CNS(=O)(=O)c1ccc(F)cc1 returned 3CLpro inhibitor -1.9, VHR inh abs 5.6, BoNT A protease 0.0, Anthrax LF inh2 0.6, Autofluor counter 21439* and BoNT F protease -0.2.
